The full data set covers some 8,800 targets. This sample favours those with a hit. About 0.5% of all pairs of compound and target were hits. Values without a mark were called inactive.
How the values were obtained:
Assay in all cases: log2 fold change, soluble protein after heating vs DMSO (PISA); higher = thermal stabilisation; K562 lysate, 10 uM; active = over 0.2 and 3.5 SD of the protein, either way, in both replicates (recomputed)
ibrutinib = compound: C=CC(=O)N1CCC[C@@H](n2nc(-c3ccc(Oc4ccccc4)cc3)c3c(N)ncnc32)C1 [ibrutinib]
Outline: (§1)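 Pellets of K562 cells were dounce-homogenised in PBS pH 7.4 with 1 mM MgCl2, and the crude extract was held at 1 mg/mL protein for a 30 min treatment with 10 μM compound. Aliquots were heated for 3 min over 48°C-58°C and pooled before NP-40 was added to 0.5% at 4°C. The supernatant from 21,000xg for 90 min was quantified by TMTpro 16plex LC-MS/MS with channel sums equalised. Values are reported from duplicates as log-two fold change in thermal stability relative to solvent controls.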

[1] = compound: CC(=O)c1cnc2ccc(-c3cc(Cl)c(O)c(Cl)c3)nc2c1N[C@H]1CC[C@H](CN(C)C)CC1
Outline: as §1

ralimetinib = compound: CC(C)(C)Cn1c(N)nc2ccc(-c3[nH]c(C(C)(C)C)nc3-c3ccc(F)cc3)nc21 [ralimetinib]
Outline: as §1

[2] = compound: CC(C)(O)CC(=O)NCCn1ccc2ncnc(Nc3ccc(Oc4cccc(C(F)(F)F)c4)c(Cl)c3)c21
Outline: as §1

[3] = compound: CC(C)C1=C2N=C(C=C(N2N=C1)NCC3=CC=CC=C3)NCCCCCCN
Outline: as §1

[4] = compound: CC1=C(C(CC(=O)N1)C2=CC=C(C=C2)C(F)(F)F)C(=O)NC3=C(C=C4C(=C3)C=NN4)F
Outline: as §1

[5] = compound: CC1=C(C2=C(C=C1)C(=O)C3=CC=CC=C3N2CCCN)C
Outline: as §1

[6] = compound: CC1=C(C=C(C=C1)NC(=O)C2=CC(=CC=C2)C(C)(C)C#N)NC3=CC4=C(C=C3)N=CN(C4=O)C
Outline: as §1

[7] = compound: CC1=C(C=C(C=C1)NC(=O)C2=CC(=CC=C2)N(C)C)NC(=O)C3=CC=C(C=C3)O
Outline: as §1

[8] = compound: CC1=CC=C(C=C1)SC2=C3C=C(SC3=CN=C2)C(=O)N
Outline: as §1

vemurafenib = compound: CCCS(=O)(=O)Nc1ccc(F)c(C(=O)c2c[nH]c3ncc(-c4ccc(Cl)cc4)cc23)c1F [vemurafenib]
Outline: as §1

[9] = compound: CCCS(=O)(=O)Nc1ccc(F)c(C(=O)c2c[nH]c3ncc(Cl)cc23)c1F
Outline: as §1

barasertib = compound: CCN(CCCOc1ccc2c(Nc3cc(CC(=O)Nc4cccc(F)c4)[nH]n3)ncnc2c1)CCOP(=O)(O)O [barasertib]
Outline: as §1

[10] = compound: CC[C@@H]1C(=O)N(C)c2cnc(Nc3ccc(C(=O)NC4CCN(C)CC4)cc3OC)nc2N1C1CCCC1
Outline: as §1

volasertib = compound: CC[C@@H]1C(=O)N(C)c2cnc(Nc3ccc(C(=O)N[C@H]4CC[C@H](N5CCN(CC6CC6)CC5)CC4)cc3OC)nc2N1C(C)C [volasertib]
Outline: as §1

[11] = compound: CCn1c(C(=O)N(C2CC2)C2CC2)cc2c3c(ncn3C)c(Nc3cc(C)n(C)n3)nc21
Outline: as §1

[12] = compound: CCn1cc(-c2ccnc3[nH]c(-c4cccc(CN(C)C)c4)cc23)c(-c2ccc(NC(=O)N(C)C)cc2)n1
Outline: as §1

[13] = compound: CN1CCC(CNc2ccc3ncc(-c4cccc(OC(F)(F)F)c4)n3n2)CC1
Outline: as §1

saracatinib = compound: CN1CCN(CCOc2cc(OC3CCOCC3)c3c(Nc4c(Cl)ccc5c4OCO5)ncnc3c2)CC1 [saracatinib]
Outline: as §1

sotrastaurin = compound: CN1CCN(c2nc(C3=C(c4c[nH]c5ccccc45)C(=O)NC3=O)c3ccccc3n2)CC1 [sotrastaurin]
Outline: as §1

Chain of UniProt Q6ZT12 (Q6ZT12 whole entry, looked up): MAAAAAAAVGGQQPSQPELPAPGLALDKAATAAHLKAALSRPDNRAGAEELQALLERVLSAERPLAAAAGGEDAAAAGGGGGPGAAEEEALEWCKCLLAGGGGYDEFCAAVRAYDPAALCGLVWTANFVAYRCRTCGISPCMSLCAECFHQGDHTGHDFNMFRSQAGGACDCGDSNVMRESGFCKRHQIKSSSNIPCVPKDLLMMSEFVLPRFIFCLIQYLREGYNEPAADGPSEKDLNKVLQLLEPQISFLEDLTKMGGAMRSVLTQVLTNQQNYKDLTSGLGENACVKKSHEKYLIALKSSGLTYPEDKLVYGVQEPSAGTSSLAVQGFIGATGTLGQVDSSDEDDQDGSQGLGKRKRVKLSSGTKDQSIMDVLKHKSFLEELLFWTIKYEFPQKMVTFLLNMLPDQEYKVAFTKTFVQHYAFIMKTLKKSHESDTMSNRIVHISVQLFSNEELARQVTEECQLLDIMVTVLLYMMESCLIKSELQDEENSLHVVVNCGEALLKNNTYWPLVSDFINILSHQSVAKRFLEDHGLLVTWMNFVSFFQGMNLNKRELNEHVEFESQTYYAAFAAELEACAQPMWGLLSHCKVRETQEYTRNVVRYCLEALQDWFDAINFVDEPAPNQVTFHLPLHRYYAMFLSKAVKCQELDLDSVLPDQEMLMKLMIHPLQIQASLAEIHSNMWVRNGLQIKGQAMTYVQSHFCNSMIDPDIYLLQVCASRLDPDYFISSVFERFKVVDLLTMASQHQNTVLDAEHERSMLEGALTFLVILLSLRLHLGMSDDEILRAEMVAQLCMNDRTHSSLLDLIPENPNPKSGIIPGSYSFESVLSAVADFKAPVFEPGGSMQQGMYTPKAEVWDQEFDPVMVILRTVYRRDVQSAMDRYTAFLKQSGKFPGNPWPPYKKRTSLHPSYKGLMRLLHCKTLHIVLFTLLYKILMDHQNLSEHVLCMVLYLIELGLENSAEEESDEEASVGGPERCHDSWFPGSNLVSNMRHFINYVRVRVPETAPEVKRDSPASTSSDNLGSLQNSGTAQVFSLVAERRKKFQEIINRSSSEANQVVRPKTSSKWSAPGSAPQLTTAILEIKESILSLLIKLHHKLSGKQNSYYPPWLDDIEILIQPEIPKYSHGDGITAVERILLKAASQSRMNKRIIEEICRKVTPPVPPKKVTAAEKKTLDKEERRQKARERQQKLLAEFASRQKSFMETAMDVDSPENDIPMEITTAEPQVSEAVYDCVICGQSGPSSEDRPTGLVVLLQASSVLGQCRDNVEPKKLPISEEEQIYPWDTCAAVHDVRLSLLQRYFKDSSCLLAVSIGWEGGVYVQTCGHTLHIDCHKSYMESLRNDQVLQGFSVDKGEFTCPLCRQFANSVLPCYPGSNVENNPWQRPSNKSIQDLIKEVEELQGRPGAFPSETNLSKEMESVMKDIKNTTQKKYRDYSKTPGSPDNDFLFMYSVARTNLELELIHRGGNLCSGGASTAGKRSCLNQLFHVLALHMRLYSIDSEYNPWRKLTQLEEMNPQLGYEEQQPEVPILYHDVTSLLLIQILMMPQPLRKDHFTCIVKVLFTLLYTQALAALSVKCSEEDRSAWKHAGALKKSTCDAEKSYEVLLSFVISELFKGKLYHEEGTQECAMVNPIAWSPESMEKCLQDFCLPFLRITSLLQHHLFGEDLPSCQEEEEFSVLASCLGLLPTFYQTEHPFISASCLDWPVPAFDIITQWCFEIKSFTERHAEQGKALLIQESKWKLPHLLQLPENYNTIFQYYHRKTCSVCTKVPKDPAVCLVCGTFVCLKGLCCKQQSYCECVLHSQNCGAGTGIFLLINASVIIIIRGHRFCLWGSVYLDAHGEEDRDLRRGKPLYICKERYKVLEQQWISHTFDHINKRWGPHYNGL
Chain of UniProt P29144 (P29144 whole entry, looked up): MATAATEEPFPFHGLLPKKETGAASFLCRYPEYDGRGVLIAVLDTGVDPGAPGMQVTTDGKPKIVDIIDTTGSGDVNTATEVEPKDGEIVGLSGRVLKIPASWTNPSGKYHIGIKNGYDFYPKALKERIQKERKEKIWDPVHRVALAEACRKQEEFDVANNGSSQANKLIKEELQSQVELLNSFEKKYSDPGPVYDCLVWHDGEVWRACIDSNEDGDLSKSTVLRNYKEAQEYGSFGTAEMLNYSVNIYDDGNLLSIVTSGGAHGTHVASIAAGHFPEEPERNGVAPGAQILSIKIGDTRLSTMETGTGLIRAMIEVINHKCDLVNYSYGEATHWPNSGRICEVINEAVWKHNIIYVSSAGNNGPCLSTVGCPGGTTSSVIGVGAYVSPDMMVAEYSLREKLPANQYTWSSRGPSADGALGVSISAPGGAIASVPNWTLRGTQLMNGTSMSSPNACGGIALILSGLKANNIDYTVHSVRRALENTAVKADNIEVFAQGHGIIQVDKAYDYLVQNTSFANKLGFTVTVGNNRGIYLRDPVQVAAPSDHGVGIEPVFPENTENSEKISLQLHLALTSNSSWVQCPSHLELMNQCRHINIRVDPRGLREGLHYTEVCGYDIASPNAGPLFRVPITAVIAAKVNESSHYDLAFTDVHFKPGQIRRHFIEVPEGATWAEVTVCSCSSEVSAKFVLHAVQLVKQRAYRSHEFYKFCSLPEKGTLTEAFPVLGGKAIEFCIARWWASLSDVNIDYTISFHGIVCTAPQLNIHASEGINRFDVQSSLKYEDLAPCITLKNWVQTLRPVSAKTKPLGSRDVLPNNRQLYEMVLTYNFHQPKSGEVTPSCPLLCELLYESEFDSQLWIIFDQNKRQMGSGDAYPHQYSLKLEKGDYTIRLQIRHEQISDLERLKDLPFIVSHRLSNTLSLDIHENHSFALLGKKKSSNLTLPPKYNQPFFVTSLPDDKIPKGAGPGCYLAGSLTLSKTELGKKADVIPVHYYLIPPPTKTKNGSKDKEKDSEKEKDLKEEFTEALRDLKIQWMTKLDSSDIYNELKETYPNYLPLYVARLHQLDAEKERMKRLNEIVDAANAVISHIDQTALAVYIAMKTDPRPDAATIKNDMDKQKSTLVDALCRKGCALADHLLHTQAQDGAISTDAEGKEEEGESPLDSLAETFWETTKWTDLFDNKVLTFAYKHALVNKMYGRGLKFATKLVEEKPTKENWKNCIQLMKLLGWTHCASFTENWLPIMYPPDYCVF
Chain of UniProt P04183 (P04183 whole entry, looked up): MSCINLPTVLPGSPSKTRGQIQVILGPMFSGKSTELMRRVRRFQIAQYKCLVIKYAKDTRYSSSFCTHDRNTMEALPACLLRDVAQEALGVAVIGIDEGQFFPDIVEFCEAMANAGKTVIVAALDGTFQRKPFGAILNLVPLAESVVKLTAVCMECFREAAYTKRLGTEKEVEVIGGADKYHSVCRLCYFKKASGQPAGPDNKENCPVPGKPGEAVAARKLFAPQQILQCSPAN
Chain of UniProt O60704 (O60704 whole entry, looked up): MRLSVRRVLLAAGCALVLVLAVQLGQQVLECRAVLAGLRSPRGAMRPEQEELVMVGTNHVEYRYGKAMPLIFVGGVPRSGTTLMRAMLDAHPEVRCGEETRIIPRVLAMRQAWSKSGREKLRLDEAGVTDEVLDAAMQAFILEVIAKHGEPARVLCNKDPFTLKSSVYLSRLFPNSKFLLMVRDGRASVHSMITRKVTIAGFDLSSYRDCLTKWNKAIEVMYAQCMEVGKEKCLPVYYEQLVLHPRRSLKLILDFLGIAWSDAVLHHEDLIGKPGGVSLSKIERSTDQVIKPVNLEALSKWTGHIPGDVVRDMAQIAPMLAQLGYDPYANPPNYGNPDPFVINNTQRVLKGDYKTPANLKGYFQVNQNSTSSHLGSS
Chain of UniProt O60701 (O60701 whole entry, looked up): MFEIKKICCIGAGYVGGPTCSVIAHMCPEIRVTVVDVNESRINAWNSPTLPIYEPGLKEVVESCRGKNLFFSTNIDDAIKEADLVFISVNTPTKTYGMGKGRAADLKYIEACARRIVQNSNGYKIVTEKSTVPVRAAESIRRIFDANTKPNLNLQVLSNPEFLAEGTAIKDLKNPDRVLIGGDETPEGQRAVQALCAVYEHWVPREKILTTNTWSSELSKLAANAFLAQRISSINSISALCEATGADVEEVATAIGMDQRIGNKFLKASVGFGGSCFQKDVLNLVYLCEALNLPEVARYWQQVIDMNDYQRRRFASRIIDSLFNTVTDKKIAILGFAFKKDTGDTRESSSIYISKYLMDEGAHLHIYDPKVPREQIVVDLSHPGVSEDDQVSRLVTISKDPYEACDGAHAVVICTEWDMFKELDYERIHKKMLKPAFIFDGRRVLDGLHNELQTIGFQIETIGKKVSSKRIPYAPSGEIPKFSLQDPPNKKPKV
Chain of UniProt Q13595 (Q13595 whole entry, looked up): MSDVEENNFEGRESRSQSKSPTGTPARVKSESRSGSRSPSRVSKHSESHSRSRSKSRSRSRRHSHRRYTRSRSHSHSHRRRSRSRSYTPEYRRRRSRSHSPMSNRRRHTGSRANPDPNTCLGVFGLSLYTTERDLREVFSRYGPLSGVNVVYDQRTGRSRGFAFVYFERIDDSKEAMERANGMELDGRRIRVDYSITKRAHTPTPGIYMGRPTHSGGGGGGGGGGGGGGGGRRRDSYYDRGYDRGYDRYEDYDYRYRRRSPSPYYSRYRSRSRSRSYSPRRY
Chain of UniProt Q15628 (Q15628 whole entry, looked up): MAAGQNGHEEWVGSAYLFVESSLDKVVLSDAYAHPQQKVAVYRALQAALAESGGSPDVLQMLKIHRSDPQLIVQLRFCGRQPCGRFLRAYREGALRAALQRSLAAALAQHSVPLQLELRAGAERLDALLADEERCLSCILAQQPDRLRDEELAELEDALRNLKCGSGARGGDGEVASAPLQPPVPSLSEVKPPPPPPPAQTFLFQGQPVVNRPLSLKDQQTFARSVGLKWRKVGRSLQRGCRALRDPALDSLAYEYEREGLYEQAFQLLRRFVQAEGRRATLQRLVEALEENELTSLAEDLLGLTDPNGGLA
Chain of UniProt P62256 (P62256 whole entry, looked up): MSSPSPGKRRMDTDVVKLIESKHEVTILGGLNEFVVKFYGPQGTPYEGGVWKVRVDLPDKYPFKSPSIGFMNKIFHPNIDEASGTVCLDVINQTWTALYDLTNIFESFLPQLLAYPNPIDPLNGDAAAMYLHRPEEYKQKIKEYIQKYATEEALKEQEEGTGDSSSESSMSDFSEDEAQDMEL

Target	log2 fold change (ibrutinib)	log2 fold change [1]	log2 fold change (ralimetinib)	log2 fold change [2]	log2 fold change [3]	log2 fold change [4]	log2 fold change [5]	log2 fold change [6]	log2 fold change [7]	log2 fold change [8]	log2 fold change (vemurafenib)	log2 fold change [9]	log2 fold change (barasertib)	log2 fold change [10]	log2 fold change (volasertib)	log2 fold change [11]	log2 fold change [12]	log2 fold change [13]	log2 fold change (saracatinib)	log2 fold change (sotrastaurin)
TRIM56 (UniProt Q9BRZ2)	0.023	0.007	0.028	0.001	-0.03	0	0.002	-0.06	0.014	0.033	0.026	0.026	-0.039	0.006	-0.029	-0.04	0.227	-0.102	0.031	-0.019
TOPBP1 (UniProt Q92547)	0.012	0.003	0.011	0.011	0.006	-0.02	-0.01	-0.035	0.041	0.055	0.024	-0.08	0.018	0.012	-0.079	-0.029	0.305 (active)	-0.071	-0.003	0.02
UFSP2 (UniProt Q9NUQ7)	0.004	-0.005	0.023	-0.004	-0.023	0.01	0.005	-0.036	-0.003	-0.006	0.074	-0.018	-0.019	0.072	-0.071	0.016	-0.011	0.002	0.036	0.018
TPP2 (UniProt P29144)	-0.018	-0.016	-0.002	0.014	-0.012	-0.013	0.003	0.008	0.012	0.002	-0.015	0.01	-0.024	-0.016	-0.023	0.009	0.025	-0.012	-0.016	-0.009
TPD52L2 isoform 7 (UniProt O43399)	-0.016	0.017	-0.013	0.01	-0.013	0.023	-0.024	0.007	-0.006	-0.001	-0.02	-0.033	0.045	0.048	0.017	0.011	-0.14	0.207	0.003	0.034
THOC5 (UniProt Q13769)	0.023	0.004	0.015	-0.011	0.008	-0.011	-0.002	0.004	0.018	-0.001	0.005	0.013	-0.023	-0.031	-0.008	0.008	0.02	-0.008	0.024	0.013
UBR3 isoform 4 (UniProt Q6ZT12)	-0.002	-0.023	0.107	-0.009	0.005	0.006	-0.055	-0.016	0.013	0.021	0.035	-0.001	0.026	-0.033	-0.091	-0.011	-0.015	-0.044	0.044	0.009
TPST2 (UniProt O60704)	-0.098	-0.036	0.006	0.019	-0.08	0.039	-0.06	-0.039	-0.036	-0.08	0.053	0.009	0.097	0.075	-0.024	-0.011	-0.851 (active)	0.188	0.011	0.065
TRIM25 (UniProt Q14258)	-0.001	-0.001	-0.013	0.055	-0.011	-0.002	-0.005	0.005	0.004	0.006	0.017	0.012	0.001	-0.024	-0.006	-0.007	0.029	-0.035	-0.002	-0.05
TTC5 (UniProt Q8N0Z6)	0.019	0.007	0.017	0.001	0.042	-0.089	-0.01	0.017	0.016	-0.001	0.016	0.017	-0.014	-0.03	-0.014	0.018	-0.111	0.054	0.005	0.007
UBE2H (UniProt P62256)	0.032	0.026	-0.033	-0.002	-0.004	0.064	0.022	0.005	0.026	-0.027	-0.032	-0.013	-0.006	0.011	0.004	-0.055	0.166	-0.227 (active)	-0.056	-0.02
TIAL1 isoform 2 (UniProt Q01085)	0.018	-0.004	-0.063	-0.001	-0.001	0.049	0.015	-0.167	-0.06	-0.012	-0.009	0.014	-0.023	0.072	0.005	0.002	-0.076	0.056	-0.02	-0.017
TLK2 isoform 2 (UniProt Q86UE8)	-0.021	0.104	0.035	-0.018	0.007	-0.009	0.051	0	0.025	-0.055	-0.015	-0.011	0.017	-0.068	-0.03	-0.009	-0.171	0.085	0.021	0.26 (active)
TRAPPC6A isoform 2 (UniProt O75865)	-0.023	-0.011	-0.027	-0.037	-0.031	-0.052	0.012	0.008	0.004	-0.062	-0.144	0.027	-0.001	-0.288 (active)	-0.035	-0.072	-0.228	-0.096	0.001	-0.042
TTF2 (UniProt Q9UNY4)	0.003	-0.121	0.035	-0.006	-0.02	0.037	-0.084	-0.058	-0.018	-0.115	0.008	0.037	0.027	-0.028	0.022	0.003	-0.003	-0.026	0.025	0.024
TTC4 (UniProt O95801)	0.002	0.015	0.005	0.011	0.03	-0.029	-0.033	0.026	0.029	0	0.004	0.05	-0.004	0.008	-0.024	0.007	-0.089	-0.027	0.033	0.005
TTK (UniProt P33981)	0.008	0.111	0.025	-0.036	0.001	0.018	-0.008	-0.011	0.017	0.013	-0.009	0.02	0.06	0.089	-0.026	-0.048	-0.018	0.01	-0.037	0.072
UCHL5 isoform 3 (UniProt Q9Y5K5)	0	-0.001	0.01	-0.008	0.015	0.014	0.011	-0.029	0.004	0.012	0.013	0.016	-0.001	-0.019	-0.017	0.014	0.164	-0.06	-0.012	-0.005
UBR4 (UniProt Q5T4S7)	-0.019	-0.008	0.02	-0.011	-0.02	0.003	0.011	0.009	0.014	0.01	-0.003	0.016	0.02	-0.037	-0.03	0.019	-0.034	-0.031	0.01	0.007
TMEM263 (UniProt Q8WUH6)	-0.04	-0.003	-0.037	-0.174	-0.002	0.349	0.049	-0.058	0.004	-0.079	0.086	-0.024	0.19	0.133	0.023	0.097	-0.034	-0.242	0.109	-0.003
TUBB4B (UniProt P68371)	-0.012	0.029	0.026	0.029	0.02	0.011	0.022	-0.05	0.035	0.018	0.006	0.004	-0.092	-0.032	-0.034	0.005	-0.134	-0.011	0.03	-0.021
UGDH (UniProt O60701)	0.02	0.02	0.085	-0.004	-0.004	0.019	0.215 (active)	-0.037	0.058	0.031	0.008	0.017	-0.003	-0.062	-0.045	0.011	-0.028	-0.021	0.187	0.003
TK1 (UniProt P04183)	0.004	-0.004	0.023	-0.022	-0.029	0	0.006	0.046	-0.014	-0.006	0.022	0.013	-0.007	0.009	0.031	-0.008	-0.124	0.104	-0.002	0.002
TRA2A (UniProt Q13595)	0.127	-0.018	-0.079	-0.013	0.21	-0.027	0.039	0.056	0.019	-0.007	-0.197	-0.033	-0.194	-0.037	-0.052	0.073	-0.023	0.07	0.074	0
TRADD (UniProt Q15628)	0.013	0.017	-0.005	-0.012	-0.018	-0.015	-0.001	0.017	0.021	0.019	-0.611 (active)	0.052	-0.002	0.07	-0.023	0.065	0.014	0.001	0.011	-0.023
TPM3 isoform 2 (UniProt P06753)	0.03	-0.007	-0.02	0.05	-0.034	-0.005	-0.019	-0.073	0.002	-0.006	-0.052	-0.024	-0.016	-0.07	0.007	0.026	0.196	-0.179	-0.009	0.025

— the supplement of paper PMC10849652
